According to PubChem BioAssay AID1159580 (chemical genetic matrix, 2015):
Values joined by “and” are separate entries in the source; they are usually repeats but may differ in a detail not shown here. Equal values may be shown once. About 2,000 (36%) of roughly 5,500 compounds were called active. Inconclusive results (about 18%) are left out. No stated cut-off is given here; in the data, active means normalized growth mostly below about 0.91 (no sharp cut-off); inconclusive means no clear call, values can overlap the other calls; inactive means mostly above about 0.92. The list shows a part of the results.

Assay: chemical genetic growth profiling, strain panel (AID 1159580);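 further: tested at 20 µM; growth read once vehicle control cultures reached saturation at 30 °C; 1 = growth at the plate median or of vehicle wells; lower values mean less growth of the strain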
Conditions: S. cerevisiae deletion strains, growth OD
[1] = locus YBR229C, strain ROT2, hits give low values
[2] = locus YDL101C, strain DUN1, hits give low values
[3] = locus YDR150W, strain NUM1, hits give low values
[4] = locus YHR030C, strain SLT2, hits give low values
[5] = locus YJR043C, strain POL32, hits give low values
[6] = locus YJR075W, strain HOC1, hits give low values
[7] = locus YLR039C, strain RIC1, hits give low values
[8] = locus YLR262C, strain YPT6, hits give low values
[9] = locus YPL241C, strain CIN2, hits give low values

Measured: normalized growth

CC1(C)CC23C(=O)CCC(O)C2(C)CCC13 (stereo not drawn)
inactive: locus YAL021C, strain ccr4, hits give low values 0.956 | locus YAL026C, strain drs2, hits give low values 0.989 | locus YAL030W, strain snc1, hits give low values 0.979 | locus YBL061C, strain skt5, hits give low values 0.99 | locus YBR009C, strain hhf1, hits give low values 1.02 | locus YBR021W, strain FUR4, hits give low values 0.995 | locus YBR023C, strain chs3, hits give low values 0.993 | locus YBR171W, strain sec66, hits give low values 0.974 | [1] 1.01 | locus YBR231C, strain swc5, hits give low values 1.01 | locus YBR279W, strain paf1, hits give low values 0.987 | locus YCL011C, strain gbp2, hits give low values 0.979 | locus YCL016C, strain dcc1, hits give low values 0.967 | locus YCL029C, strain bik1, hits give low values 1 | locus YCL069W, strain vba3, hits give low values 0.984 | locus YCR088W, strain abp1, hits give low values 0.985 | locus YDL005C, strain med2, hits give low values 0.97 | locus YDL035C, strain GPR1, hits give low values 1.01 | locus YDL040C, strain nat1, hits give low values 0.991 | locus YDL074C, strain BRE1, hits give low values 1.05 | [2] 1.04 | locus YDL185W, strain tfp1, hits give low values 1.01 | locus YDL192W, strain arf1, hits give low values 1 | locus YDR001C, strain nth1, hits give low values 0.986 | locus YDR069C, strain doa4, hits give low values 0.967 | locus YDR101C, strain arx1, hits give low values 0.983 | locus YDR137W, strain rgp1, hits give low values 0.974 | [3] 1 | locus YDR159W, strain sac3, hits give low values 0.988 | locus YDR162C, strain NBP2, hits give low values 1.01 | locus YDR195W, strain ref2 0.957 | locus YDR297W, strain sur2, hits give low values 1.01 | locus YDR318W, strain mcm21, hits give low values 1 | locus YDR334W, strain swr1, hits give low values 0.978 | locus YDR335W, strain msn5, hits give low values 0.989 | locus YDR388W, hits give low values 1.02 | locus YDR392W, strain spt3, hits give low values 0.939 | locus YDR502C, strain sam2, hits give low values 1.03 | locus YEL003W, strain gim4, hits give low values 0.989 | locus YEL037C, strain rad23, hits give low values 0.981 | locus YEL061C, strain CIN8 (second series), hits give low values 0.985 | locus YER015W, strain faa2, hits give low values 0.989 | locus YER016W, strain bim1, hits give low values 0.961 | locus YER110C, hits give low values 1.03 | locus YER111C, strain swi4, hits give low values 0.971 | locus YER155C, strain BEM2 (second series), hits give low values 0.985 | locus YER155C, strain BEM2, hits give low values 1 | locus YER167W, strain BCK2, hits give low values 0.997 | locus YFR010W, strain ubp6, hits give low values 1 | locus YGL078C, strain dbp3, hits give low values 1.02 | locus YGL086W, strain mad1, hits give low values 1.01 | locus YGL167C, strain pmr1, hits give low values 0.976 | locus YGL173C, strain kem1, hits give low values 0.978 | locus YGL227W, strain vid30, hits give low values 0.983 | locus YGL240W, strain doc1, hits give low values 1.01 | locus YGL248W, strain PDE1, hits give low values 1.06 | locus YGL253W, strain hxk2, hits give low values 0.984 | locus YGR135W, strain pre9, hits give low values 1.08 | locus YGR252W, strain gcn5, hits give low values 1.05 | locus YHR013C, strain ard1, hits give low values 0.952 | locus YHR027C, strain rpn1, hits give low values 0.987 | [4] 1 and 1.03 | locus YHR079C, strain IRE1 (second series), hits give low values 1.01 | locus YHR079C, strain IRE1, hits give low values 1.04 | locus YHR094C, strain hxt1, hits give low values 1.01 | locus YHR129C, strain ARP1, hits give low values 1.01 | locus YHR142W, strain chs7, hits give low values 0.96 | locus YHR200W, strain rpn10, hits give low values 1.02 | locus YIL066C, strain RNR3, hits give low values 1.01 | locus YIL073C, strain SPO22, hits give low values 1.08 | locus YIL125W, strain kgd1, hits give low values 0.998 | locus YIR030C, strain dcg1, hits give low values 1.02 | locus YJL092W, strain hpr5, hits give low values 0.994 | locus YJL095W, strain BCK1 (second series), hits give low values 0.98 | locus YJL095W, strain BCK1, hits give low values 1.1 and 1.04 | locus YJL115W, strain asf1, hits give low values 0.97 | locus YJL129C, strain trk1, hits give low values 0.955 | locus YJL134W, strain LCB3, hits give low values 1.01 | locus YJL154C, strain vps35, hits give low values 0.969 | locus YJL164C, strain tpk1, hits give low values 0.997 | locus YJL166W, strain qcr8, hits give low values 1.01 | locus YJL168C, strain set2, hits give low values 0.996 | locus YJL187C, strain SWE1 (second series), hits give low values 1.05 | [5] 0.983 | locus YJR066W, strain TOR1, hits give low values 0.972 | [6] 1.03 | locus YKL009W, strain mrt4, hits give low values 1.03 | locus YKL068W, hits give low values 1 | locus YKL085W, strain MDH1 (second series), hits give low values 1.01 | locus YKL085W, strain MDH1, hits give low values 1.01 | locus YKL160W, strain elf1, hits give low values 0.974 | locus YKL190W, strain CNB1, hits give low values 1.01 | locus YKR001C, strain vps1, hits give low values 1.04 | locus YKR026C, strain gcn3, hits give low values 0.99 | locus YKR091W, strain srl3, hits give low values 0.989 | locus YLL001W, strain dnm1, hits give low values 0.99 | locus YLL026W, hits give low values 0.994 | locus YLL041C, strain sdh2, hits give low values 0.985 | locus YLR027C, strain aat2, hits give low values 0.992 | [7] 1.13 | locus YLR058C, strain SHM2, hits give low values 1.03 | locus YLR102C, strain apc9, hits give low values 1 | locus YLR113W, strain HOG1, hits give low values 1.03 | locus YLR221C, strain rsa3, hits give low values 1.01 | locus YLR258W, strain gsy2, hits give low values 0.984 | locus YLR262C, strain YPT6 (second series), hits give low values 1.01 | [8] 1.07 | locus YLR268W, strain sec22, hits give low values 0.995 | locus YLR320W, strain mms22, hits give low values 0.997 | locus YLR330W, strain CHS5, hits give low values 1.02 | locus YLR342W, strain FKS1 (second series), hits give low values 1.01 | locus YLR342W, strain FKS1, hits give low values 0.977 | locus YLR357W, strain rsc2, hits give low values 0.956 | locus YLR370C, strain arc18, hits give low values 0.981 | locus YLR371W, strain rom2, hits give low values 0.995 | locus YLR384C, strain iki3, hits give low values 0.952 | locus YLR418C, strain cdc73, hits give low values 1.05 | locus YML016C, strain PPZ1, hits give low values 1.02 | locus YML032C, strain rad52, hits give low values 1.01 | locus YML120C, strain ndi1, hits give low values 0.984 | locus YML124C, strain tub3, hits give low values 1 | locus YMR058W, strain fet3, hits give low values 0.987 | locus YMR078C, strain ctf18, hits give low values 1.02 | locus YMR125W, strain sto1, hits give low values 0.986 | locus YMR129W, hits give low values 0.981 | locus YMR205C, strain PFK2, hits give low values 0.999 | locus YMR223W, strain ubp8, hits give low values 1.02 | locus YMR231W, strain pep5, hits give low values 0.991 | locus YMR307W, strain GAS1, hits give low values 1.08 | locus YNL067W, strain RPL9B, hits give low values 1.03 | locus YNL071W, strain lat1, hits give low values 0.991 | locus YNL183C, strain NPR1, hits give low values 0.973 | locus YNL209W, strain ssb2, hits give low values 0.988 | locus YNL233W, strain BNI4, hits give low values 1.06 | locus YNL248C, strain rpa49, hits give low values 0.951 | locus YNL250W, strain rad50, hits give low values 1.02 | locus YNL271C, strain bni1, hits give low values 0.999 | locus YNL298W, strain CLA4, hits give low values 1.01 | locus YNL307C, strain MCK1, hits give low values 1.02 | locus YNL322C, strain KRE1 (second series), hits give low values 1 | locus YNR049C, strain mso1, hits give low values 0.972 | locus YNR052C, strain pop2, hits give low values 1.03 | locus YOL012C, strain htz1 1.22 | locus YOL147C, strain pex11, hits give low values 1.02 | locus YOR001W, strain rrp6, hits give low values 1.02 | locus YOR061W, strain CKA2, hits give low values 1.01 | locus YOR069W, strain VPS5, hits give low values 1.01 | locus YOR070C, strain gyp1, hits give low values 0.987 | locus YOR080W, strain dia2, hits give low values 0.981 | locus YOR083W, strain WHI5, hits give low values 0.979 | locus YOR106W, strain vam3, hits give low values 0.962 | locus YOR136W, strain idh2, hits give low values 1.01 | locus YOR144C, strain elg1, hits give low values 1.01 | locus YOR184W, strain ser1, hits give low values 0.994 | locus YOR231W, strain MKK1, hits give low values 1.05 | locus YOR265W, strain rbl2, hits give low values 1 | locus YOR270C, strain vph1, hits give low values 0.976 | locus YOR290C, strain snf2, hits give low values 0.977 | locus YOR316C, strain cot1, hits give low values 1.01 | locus YPL051W, strain arl3, hits give low values 0.987 | locus YPL078C, strain atp4, hits give low values 0.981 | locus YPL106C, strain sse1, hits give low values 0.97 | locus YPL240C, strain hsp82, hits give low values 1 | [9] 1.01 | locus YPL256C, strain CLN2, hits give low values 1.04 | locus YPR119W, strain clb2, hits give low values 1 | locus YPR141C, strain kar3, hits give low values 1 | locus YPR163C, strain tif3, hits give low values 1.01 | locus YPR167C, strain met16, hits give low values 1.03 | strain wtn01, hits give low values 0.984

Cc1cc(S(=O)(=O)NCCNc2nccc(C(F)(F)F)n2)c(C)cc1Cl
inactive: locus YAL013W, strain DEP1, hits give low values 1.01 | [1] 1.02 | locus YCL061C, strain MRC1, hits give low values 1.01 | [2] 1.01 | locus YDL134C, strain PPH21, hits give low values 0.998 | [3] 0.933 | locus YEL061C, strain CIN8, hits give low values 1.02 | locus YGR078C, strain PAC10, hits give low values 1 | locus YGR229C, strain SMI1, hits give low values 1.02 | [4] 0.957 | locus YHR087W, strain rtc3, hits give low values 1.01 | [5] 1.01 | [6] 1 | [7] 0.991 | locus YLR058C, strain SHM2 (second series), hits give low values 1.02 | locus YLR085C, strain ARP6, hits give low values 1.01 | [8] 1.01 | locus YML094W, strain GIM5, hits give low values 0.992 | locus YMR219W, strain ESC1, hits give low values 1.01 | locus YMR263W, strain SAP30, hits give low values 0.921 | locus YNL153C, strain GIM3, hits give low values 1.02 | locus YNL298W, strain CLA4 (second series), hits give low values 0.982 | locus YNL322C, strain KRE1, hits give low values 1.01 | locus YNR030W, strain Alg12, hits give low values 1.02 | locus YOL006C, strain TOP1, hits give low values 1.02 | locus YPL055C, strain LGE1, hits give low values 1.01 | [9] 1.06 | locus YPR135W, strain CTF4, hits give low values 0.966
